According to PubChem BioAssay (Tox21):
Activity calls are given as the source filed them. Calls come from the whole dose curve; as a rule, active = well fitted curve in the direction sought with a large enough effect in the repeat runs; inconclusive = weak or mixed curves; inactive = flat fitted curve, though single readings scatter.

Experiment: qHTS assay to test for compound auto fluorescence at 460 nm (blue) in HEK293 cells (AID 720678)
Settings: blue autofluorescence 405/460 nm; series mostly up to 91.3 µM; fluorescence, % of triamterene: at the top concentration
Source text: National Center for Advancing Translational Sciences [NCATS]
NIH Chemical Genomics Center [NCGC]
U.S. Environmental Protection Agency [EPA]
National Institutes of Environmental Health Sciences [NIEHS]
National Toxicology Program [NTP]
U.S. Food and Drug Administration [FDA]
Compound auto fluorescence often interferes with screening of the compound library against various biological targets and signaling pathways. Some of these compounds may have fluorophoric properties. Such properties may interfere with the assay outputs resulting in false positives and/or negatives. To decrease such complications and ensure the compound activities are relevant in terms of biological response, the Tox21 10K compound library was screened for auto fluorescence.
From the fluorophores used as reporter signals in our screening assays, the auto fluorescence equivalencies of compounds against three fluorophores have been evaluated: Triamterene, Fluorescein and Rose Bengal sodium for blue, green and red fluorescence, respectively. The fluorescence intensities were measured using Excitation/Emission wavelengths at 405/460nm, 485/535nm and 540/590nm for blue, green and red labels, respectively. This assay includes the blue fluorescence data.
Tox21 Assay Protocol Summary:
2,000 HEK293 cells in 5 uL of culture medium containing 10% dialyzed FBS per well were dispensed into black wall/clear bottom 1536-well plates using a Multidrop Combi Dispenser (Thermo Scientific). The assay plates were incubated for 4-5 hr at 37C to allow cell attachment to the well bottom, followed by the transfer of 23 nL compound or DMSO vehicle by a pintool work station (Kalypsys, San Diego, CA). After the assay plates were incubated overnight at 37C and 5% CO2, fluorescence intensities in the assay plates were measured by an Envision (PerkinElmer, Shelton, CT) plate reader using three labels for measuring blue, green and red fluorescence at […] 460, 535 and 590nm respectively.
% is set by controls: 0 for no effect and ±100 for the full control effect.

| SMILES | outcome | fluorescence, % of triamterene |
| --- | --- | --- |
| O=C(O)CC[N+](=O)[O-] | inactive |  |
| Nc1cccnc1 | inactive |  |
| C[C@]12CCC(=O)C[C@@H]1CC[C@@H]1[C@@H]2CC[C@]2(C)[C@@H](O)CC[C@@H]12 | inactive |  |
| CCC(C)(c1ccc(O)cc1)c1ccc(O)cc1 | inactive |  |
| O=C(NC(=O)c1c(F)cccc1F)Nc1ccc(Cl)cc1 | inactive |  |
| N#Cc1cc(Br)c(O)c(Br)c1 | inactive |  |
| CCCCC(CC)COC(=O)Cl (stereo not given) | inactive |  |
| CC(C)c1ccc(CO)cc1 | inactive |  |
| CCCCC(CC)COC(=O)c1ccc(C(=O)OCC(CC)CCCC)c(C(=O)OCC(CC)CCCC)c1 (stereo not given) | inactive |  |
| CC1(C)C(C=C(Cl)Cl)C1C(=O)OC(C#N)c1cccc(Oc2ccccc2)c1 (stereo not given) | inactive |  |
| O=[N+]([O-])c1c(Cl)c(Cl)c(Cl)c(Cl)c1Cl | inactive |  |
| C=C(C)C(=O)OCC1CO1 (stereo not given) | inactive |  |
| O=[N+]([O-])c1ccc(O)c([N+](=O)[O-])c1 | inactive |  |
| C=CCN(CC=C)C(=O)C(Cl)Cl | inactive |  |
| COP(=S)(OC)Oc1ccc([N+](=O)[O-])cc1 | inactive |  |
| Nc1ccncc1 | inactive |  |
| Oc1ccc(-c2ccccc2)cc1 | inactive |  |
| COC(=O)c1sccc1S(=O)(=O)NC(=O)Nc1nc(C)nc(OC)n1 | inactive |  |
| C=CCc1ccc(OC)cc1 | inactive |  |
| COP(=O)(OC)OC | inactive |  |

| SMILES | outcome | fluorescence, % of triamterene |
| --- | --- | --- |
| CCCCCCCCOC(=O)c1ccccc1C(=O)OCCCCCCCC | inactive |  |
| CCC(C)c1cc([N+](=O)[O-])cc([N+](=O)[O-])c1O (stereo not given) | inactive |  |
| COc1ccc(C(CN(C)C)C2(O)CCCCC2)cc1 (stereo not given) | inactive |  |
| C#CCOS(=O)OC1CCCCC1Oc1ccc(C(C)(C)C)cc1 (stereo not given) | inactive |  |
| Clc1nc(Cl)nc(Cl)n1 | inactive |  |
| Cc1ccc(OP(=O)(Oc2ccc(C)cc2)Oc2ccc(C)cc2)cc1 | inactive |  |
| CCc1cccc(CC)c1N(COC)C(=O)CCl | inactive |  |
| Nc1c(Cl)cc([N+](=O)[O-])cc1Cl | inactive |  |
| c1ccc(N=Nc2ccccc2)cc1 | inactive |  |
| O=Cc1ccco1 | inactive |  |
| C1=Cc2cccc3cccc1c23 |  | 0.354% (inactive) |
| CC(C)Oc1cc(-n2nc(C(C)(C)C)oc2=O)c(Cl)cc1Cl | inactive |  |
| CC(C)C(=O)OCC(C)(C)C(OC(=O)C(C)C)C(C)C (stereo not given) | inactive |  |
| CCOc1cc(C=O)ccc1O | inactive |  |
| CN(C)c1ccc(C(=O)c2ccc(N(C)C)cc2)cc1 |  | 8.76% (inactive) |
| O=C(Nc1ccc(Br)cc1)c1cc(Br)cc(Br)c1O | inactive |  |
| Nc1ccc(-c2ccccc2)cc1 | inactive |  |
| CCN(CC)N=O | inactive |  |
| CC(C)(C)c1ccccc1O | inactive |  |
| Nc1ccc(Cl)cc1N | inactive |  |
